MEKK2 WT-MEK5 – raises or lowers MEK5 binding to wildtype human MEKK2 PB1 domain; bead flow cytometry, Alexa488-MEK5 binding to MEKK2 WT; actives lie on both sides; binding response (% of control), % at 10 µM; Q9Y2U5; actives 1.1% (n = 290,000); in the data active means binding response below about 67% or above about 130%
MEKK2 mut-MEK5 – signal of MEK5 binding to mutant human MEKK2 PB1 domain; bead flow cytometry, Alexa488-MEK5 binding to MEKK2 mutant; percent response, % at 10 µM; AID 1530; actives 0.35% (n = 290,000); in the data active means percent response above about 24%, passing the limit was not always enough
DNA FID counter – counter-screen for HCV NS3 helicase inhibitors: DNA intercalator displacement; DNA fluorescent intercalator displacement, fluorescence; inhibition, % at 7.9 µM; actives 0.17% (n = 290,000); in the data active means inhibition above about 37%;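 further: 0% = vehicle and 100% = reference compound; higher means more ethidium bromide displaced from hairpin DNA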
dFosB act-1 – enhances mouse delta FosB homodimer DNA binding; activation, % at 25 µM; purified delta FosB, TAMRA-CDK5 oligo fluorescence polarization; percent of positive-control signal above neutral wells; actives 0.99% (n = 340,000); P13346; AID 493131;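 active means mean activation above about 17%, with every replicate also reaching it, limit read from the data, passing the limit was not always enough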
MEKK3 PB1 HTS – raises or lowers MEK5 binding to the human MEKK3 PB1 domain. binding response (% of control), % at 10 µM. bead-based flow cytometry, Alexa488-MEK5 binding to MEKK3; actives lie on both sides; 0 = blocked by unlabeled MEK5, 100 = vehicle. Q99759. actives 1.4% (n = 290,000);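 active means binding response more than 3 SD above or below the average of its plate-row segment, actives on both sides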;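 further: Alexa488 bead fluorescence after subtracting the streptavidin-only scavenger bead signal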
Target sequence (Q99759 whole entry, looked up, the tested form may be a part): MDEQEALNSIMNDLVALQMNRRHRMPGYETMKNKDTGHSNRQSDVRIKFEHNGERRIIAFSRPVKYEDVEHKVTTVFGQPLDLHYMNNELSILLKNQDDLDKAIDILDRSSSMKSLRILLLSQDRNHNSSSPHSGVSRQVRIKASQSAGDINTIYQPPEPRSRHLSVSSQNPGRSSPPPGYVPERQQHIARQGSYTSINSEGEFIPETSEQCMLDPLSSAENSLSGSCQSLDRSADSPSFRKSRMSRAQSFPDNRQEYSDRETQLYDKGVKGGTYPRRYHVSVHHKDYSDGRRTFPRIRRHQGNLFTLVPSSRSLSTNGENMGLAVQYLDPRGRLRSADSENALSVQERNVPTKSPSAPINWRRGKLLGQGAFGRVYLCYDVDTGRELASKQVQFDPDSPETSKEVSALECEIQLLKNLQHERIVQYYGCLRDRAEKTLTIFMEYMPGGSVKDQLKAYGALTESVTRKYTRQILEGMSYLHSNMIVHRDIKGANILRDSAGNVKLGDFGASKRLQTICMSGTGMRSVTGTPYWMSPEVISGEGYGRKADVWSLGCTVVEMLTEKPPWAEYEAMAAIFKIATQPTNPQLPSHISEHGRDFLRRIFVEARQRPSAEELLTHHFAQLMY
dFosB act-2 – enhances mouse delta FosB homodimer binding to DNA; shares compounds with dFosB act-1; purified delta FosB, TAMRA-CDK5 oligo fluorescence polarization; normalised: neutral wells 0, positive control 100; activation, % at 24.9 µM; 2,400 tested, under 10 active; AID 588690;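 active means highest replicate activation at or above 34% and every replicate reaching that threshold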;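 further: higher polarization means more probe DNA bound by delta FosB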
Starred values were filed as active, the others as inactive. Most compounds without a hit are left out; they make up all but 2.9% or so of the library.

Screening Cc1sc2nc(SCC(=O)Nc3ccc(S(N)(=O)=O)cc3)[nH]c(=O)c2c1C returned MEKK2 WT-MEK5 99, MEKK2 mut-MEK5 0, DNA FID counter -13, dFosB act-1 101*, MEKK3 PB1 HTS 102 and dFosB act-2 0.
Screening Cc1ccc(-c2noc(CSc3nnnn3C3CCCCC3)n2)cc1 returned MEKK2 WT-MEK5 115, MEKK2 mut-MEK5 12, DNA FID counter -15, dFosB act-1 3 and MEKK3 PB1 HTS 118.
Screening CSc1nc(C(=O)N2CCCC(C(=O)c3ccc(Cl)cc3)C2)cs1 (configuration not stated) returned MEKK2 WT-MEK5 83, MEKK2 mut-MEK5 -10, DNA FID counter -32, dFosB act-1 -7 and MEKK3 PB1 HTS 86.
Screening Cc1ccc(-c2nn(CC(=O)NC(C)c3ccccc3)c(=O)c3ccccc23)cc1 (configuration not stated) returned MEKK2 WT-MEK5 94, MEKK2 mut-MEK5 -2, DNA FID counter -4, dFosB act-1 28*, MEKK3 PB1 HTS 97 and dFosB act-2 -22.
For CS/C(=C(/C#N)S(=O)(=O)c1ccc(Cl)cc1)N1CCOCC1 the results were MEKK2 WT-MEK5 91, MEKK2 mut-MEK5 -31, DNA FID counter -6, dFosB act-1 -1 and MEKK3 PB1 HTS 88.
Screening CCOc1ccc(CC(=O)Nc2c(C(=O)Nc3ccccc3)oc3ccccc23)cc1OCC returned MEKK2 WT-MEK5 111, MEKK2 mut-MEK5 3, DNA FID counter 0, dFosB act-1 27*, MEKK3 PB1 HTS 114 and dFosB act-2 2.
CN1/C(=C/C(=O)COC(=O)CN2C(=O)C3CC=CCC3C2=O)C(C)(C)c2ccccc21 (configuration not stated) was read as dFosB act-1 4.
`Cc1ccsc1C(=O)N1CCC(N2CCC(C(=O)NCC3CCCO3)CC2)CC1` (configuration not stated) gave MEKK2 WT-MEK5 99, MEKK2 mut-MEK5 -5, DNA FID counter -6, dFosB act-1 35*, MEKK3 PB1 HTS 98 and dFosB act-2 0.
For Cc1ccc(-c2cc(C(F)F)nc3sc4c(=O)[nH]cnc4c23)cc1 the results were dFosB act-1 33* and dFosB act-2 0.
CCCCNC(=O)c1cccc(C(=O)NCCCC)c1 was read as MEKK2 WT-MEK5 109, MEKK2 mut-MEK5 14, DNA FID counter -8, dFosB act-1 -4 and MEKK3 PB1 HTS 108.
`NC(=O)c1cc(-c2ccccc2)nc2ccc(Br)cc12` gave MEKK2 WT-MEK5 102, MEKK2 mut-MEK5 4, DNA FID counter 1, dFosB act-1 23*, MEKK3 PB1 HTS 102 and dFosB act-2 3.
`O=C(Cc1ccccc1F)Nc1nc(-c2cccnc2)cs1` gave MEKK2 WT-MEK5 102, MEKK2 mut-MEK5 -2, DNA FID counter -2, dFosB act-1 39*, MEKK3 PB1 HTS 98 and dFosB act-2 6.
Screening Cc1cccc(NC(=O)c2ccc(S(=O)(=O)NCc3ccco3)cc2)n1 returned dFosB act-1 33* and dFosB act-2 0.
For COc1ccc2nc(SCC(=O)Nc3ccc4sc(C)nc4c3)c(C#N)cc2c1 the results were MEKK2 WT-MEK5 98, MEKK2 mut-MEK5 -1, DNA FID counter 0, dFosB act-1 21*, MEKK3 PB1 HTS 106 and dFosB act-2 -14.
Screening CC(=O)NC12CC3CC(C1)CC(C(=O)N1CCN(S(=O)(=O)c4ccc([N+](=O)[O-])cc4)CC1)(C3)C2 returned dFosB act-1 -3.
CCOc1ccc(-c2c(C(=O)N/N=C/c3cccc(Br)c3)nnn2-c2nonc2N)cc1 was read as MEKK2 WT-MEK5 101, MEKK2 mut-MEK5 2, DNA FID counter -18, dFosB act-1 55*, MEKK3 PB1 HTS 104 and dFosB act-2 1.
`COc1cc(NC(=O)c2cc(S(=O)(=O)N3CCCCC3)c[nH]2)cc(OC)c1` gave MEKK2 WT-MEK5 102, MEKK2 mut-MEK5 0, DNA FID counter -26, dFosB act-1 100*, MEKK3 PB1 HTS 102 and dFosB act-2 -1.
Screening COc1ccc(CNc2cc(C)nc3ccc(OC)cc23)cc1 returned MEKK2 WT-MEK5 124, MEKK2 mut-MEK5 9, DNA FID counter 14, dFosB act-1 -6 and MEKK3 PB1 HTS 103.

Screens (PubChem)
